The text below walks through data of the supplement of paper PMC7801607.

The test system of this test is Plasmodium berghei ANKA liver stage in HepG2-A16-CD81. Put plainly: % inhibition of liver stage parasite viability (luciferase); higher = more inhibition. As to conditions: 5 µM; 48 h. As to the method: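 Single-concentration screen of the MMV Pandemic Response Box. P. falciparum NF54 asexual blood stages: pLDH assay, 72 h at 37 °C, 2 and 20 µM, n=2. Stage IV/V gametocytes (NF54): luciferase reporter (NF54-Pfs16-GFP-Luc, 48 h), ATP bioluminescence (24 h) and PrestoBlue (48 h) at 1 and 5 µM, n=1. P. berghei liver stage (luciferase in HepG2-A16-CD81, 48 h post infection) at 5 µM, n=4. All normalised to DMSO and kill controls as % inhibition.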
With `Cc1onc(-c2ccccc2)c1-c1ccc(S(N)(=O)=O)cc1`, the “% inhibition of liver stage parasite viability” value (from here on “% inhibition”) is 4.19%. Turning to `CSC[C@H]1CN(Cc2c[nH]c3c(N)ncnc23)C[C@@H]1O`, the “% inhibition” value is 40.2%. For the compound `Clc1cc2nc(C3CCNCC3)n(Cc3ccc(CNCCc4cnc[nH]4)cc3)c2cc1Cl`, the “% inhibition” value was 45.7%. Take `NC[C@H]1O[C@H](O[C@H]2[C@H](O)[C@@H](O[C@H]3O[C@H](CO)[C@@H](O)[C@H](N)[C@H]3O)[C@H](N)C[C@@H]2N)[C@H](N)C[C@@H]1O`: the “% inhibition” value stood at 36.3%.

On to `Nc1nc(NC2Cc3ccc(F)cc3C2)nc(N2CCCCC2)n1` (stereo not given), for which the “% inhibition” value came out at 23.6%.

`Nc1nc(O)c2ncn(COC(CO)CO)c2n1`: the “% inhibition” value was 7.49%. As for `O=C(O)c1ccc(-n2nc(-c3ccccc3O)nc2-c2ccccc2O)cc1`, the “% inhibition” value was 18.6%. For `COc1ccc(SC(=O)N[C@H](CCC(=O)O)C(=O)O)cc1`, the “% inhibition” value was 19.9%. With `Cc1cccc(CC(=O)N[C@H]2CCOC2=O)c1` the figure was 4.19%. As for `Nc1cnn(C2OC(CO)C(O)C2O)c(=O)n1` (stereo not given), the “% inhibition” value was -44.9%. Turning to `O=c1[nH]c(=O)n(Cc2cccc(Oc3ccccc3)c2)cc1Nc1ccccc1`, the “% inhibition” value was -3.63%. Next, `O=c1cc(Nc2ccc3ccccc3c2)[nH]c(=O)[nH]1`: 39.9%; `O=C(Nc1ncc(Cc2cccc3ccccc23)s1)C1CCCCC1`: -13.3%.

`O=C(CSc1nnc(Br)n1-c1ccc(C2CC2)c2ccccc12)Nc1ccc(C(=O)O)cc1Cl`: the “% inhibition” value was 27.6%.

Take `CCn1cc(C(=O)O)c(=O)c2cc(F)c(N3CCNC(C)C3)c(F)c21` (stereo not given): the “% inhibition” value came to 22.1%. Turning to `O=C(/C=C\n1cnc(-c2cc(C(F)(F)F)cc(C(F)(F)F)c2)n1)NNc1ccccn1`, the “% inhibition” value is 16.2%. `CN(Cc1ccc(C(C)(C)C)cc1)Cc1cccc2ccccc12`: the “% inhibition” value was 10.2%.

In the case of `NC(=O)c1ccccc1NC(=O)c1ccc(C(=O)Nc2ccccc2C(N)=O)cc1`, the “% inhibition” value amounted to 42%. Take `O=C(O)c1cc(-c2ccccc2)nc2ccccc12`: the “% inhibition” value worked out at 38.5%. `Cc1nc(N(C)C(=O)Cc2ccc(-c3ccccn3)cc2)sc1S(N)(=O)=O`: the “% inhibition” value is 24.8%. Next, `Oc1c(C(Nc2ccccn2)c2ccccc2)ccc2cccnc12` (stereo not given): 12.4%. On to `O=c1oc2ccc(Br)cc2cc1CSc1ncc[nH]1`, for which the “% inhibition” value was -13.1%.

Regarding `Cc1c[nH]c(=O)nc1NCc1ccccc1`, the “% inhibition” value came out at 18.3%. Next, `CCc1cc(Nc2cc(=O)n(CCN3CCN(C(=O)c4ccccc4)CC3)c(=O)[nH]2)ccc1C`: 10.7%; `CC(C)(C)OC(=O)NCc1ccc(C(=O)N[C@H]2CCOC2=O)cc1`: 39.8%; `O=C(O)CCNC(=O)c1ccccc1`: 16%. Turning to `CC(N)C(=O)NC(CCCCN)C(=O)NC(CCCNC(=N)N)C(=O)NC(Cc1c[nH]cn1)C(=O)NC(Cc1c[nH]cn1)C(=O)NCC(=O)NC(Cc1ccc(O)cc1)C(=O)NC(CCCCN)C(=O)NC(CCCNC(=N)N)C(=O)NC(CCCCN)C(=O)NC(Cc1ccccc1)C(=O)NC(Cc1c[nH]cn1)C(N)=O` (stereo not given), the “% inhibition” value stood at 26.4%. `C=CCN(C(=O)OCc1ccc([N+](=O)[O-])cc1)C1CCN(CC[C@](C)(CN(C)S(=O)(=O)c2ccccc2)c2ccccc2)CC1`: the “% inhibition” value was 42.2%. For the compound `CCC(C)(C)c1ccc(CC(C)CN2C[C@@H](C)O[C@@H](C)C2)cc1` (stereo not given in full), the “% inhibition” value turned out to be 40.5%. As for `Fc1ccc2c(/C=C/c3cccnc3)c[nH]c2c1`, the “% inhibition” value was -23.8%. Next, `NC1C2CC3CC(C2)CC1C3` (stereo not given): 9.47%; `Cc1ccc(C)c(OCCCCCCN2C[C@H](O)[C@@H](O)[C@H](O)[C@H]2CO)c1`: 11.6%; `CCc1cc(Cc2cnc(N)nc2N)cc2c1N(C)CCC2C` (stereo not given): 7.3%. In the case of `O=C(NN1C(=O)[C@@H]2C3C=CC([C@H]4C[C@@H]34)[C@@H]2C1=O)c1ccc(C(F)(F)F)cc1`, the “% inhibition” value worked out at 26.8%. Next, `Oc1cc(-c2cccc3ccccc23)[nH]n1`: 45.4%; `CC1CCc2c(N3CCC(O)CC3)c(F)cc3c(=O)c(C(=O)O)cn1c23` (stereo not given): 17.1%. Turning to `CN(O)C(=O)c1cc2c(CN3CCC[C@H]3C(N)=O)cn(Cc3ccc(F)cc3)c2cn1`, the “% inhibition” value was determined as 24.6%. With `Nc1cc(-c2nc3ccccc3[nH]2)n[nH]c1=O` the figure was 24%; with `O=C(Nc1ccc(Cl)c(C(F)(F)F)c1)C(CCCl)C(=O)Nc1ccc(Cl)c(C(F)(F)F)c1`, 11.8%.

Take `O=C(CP(=O)(O)O)NCCc1cccc(Oc2ccccc2)c1`: the “% inhibition” value was 27.3%.
